# Assay results taken from ChEMBL document CHEMBL3988442, “University of Dundee, Small-Polar-MMV Screening Library” (2021).
# The campaign covered roughly 69,000 compounds. About 1,000 (1.4%) showed an effect of 50% or more. The sample holds strong results, similar compounds and a random draw of the others, so the mix is not that of the screen.
# System: Leishmania donovani
# Test: Leishmania intramacrophage assay
# Type: functional, organism-based
# Design: scale not given: in the data most compounds retested in dose-response had high values
compound,measurement,setting,value
Cc1nn(C)cc1S(=O)(=O)N[C@@H]1CC[C@@H](n2ccnc2C)[C@@H]1O,Percent Effect,"30.3 µM, […]",-29.93%
CN1CCC/C1=N\S(=O)(=O)c1ccc(NC(=O)c2ccco2)cc1,Percent Effect,30 µM,-21.5%
CCNC(=O)[C@@H]1C[C@@H](NC(=O)c2cccnc2O)CN1Cc1ccsc1,Percent Effect,"30 µM, 30.03 µM",19.61%
CCNC(=O)[C@@H]1C[C@H](NC(=O)c2cncnc2C)CN1Cc1ccsc1,Percent Effect,"30.3 µM, […]",37.2%
CCNC(=O)[C@@H]1C[C@@H](NC(=O)c2cnc[nH]c2=O)CN1Cc1ccsc1,Percent Effect,"30.3 µM, […]",54.56%
CC(=O)Cn1ncc(N2CCOCC2)cc1=O,Percent Effect,"30.3 µM, […]",4.61%
Fc1ccc(CN2CCCC(c3cc4ncccc4[nH]3)C2)cc1 (configuration not stated),Percent Effect,"30.3 µM, […]",-0.4017%
CCOc1ccc(CN2CCCC(c3cc4ncccc4[nH]3)C2)cc1 (configuration not stated),Percent Effect,"30.3 µM, […]",54.07%
CC(=O)Nc1ccc(CN2CCCC(c3cc4ncccc4[nH]3)C2)cc1 (configuration not stated),Percent Effect,"30.3 µM, […]",40.95%
O=C(CC1NC(N2CCc3ccccc32)=NC1=O)Nc1ccc(Cl)cc1 (configuration not stated),Percent Effect,"30.3 µM, […]",9.68%
Cc1nc(O)cc(CCNc2nccc(CCC(F)(F)F)n2)n1,Percent Effect,"30.3 µM, […]",19.16%
CC(Cn1ccnc1)NC(=O)N1CCN(Cc2ccncc2)CC1 (configuration not stated),Percent Effect,30 µM,-0.977%
CC(Cn1ccnc1)NC(=O)N1CCN(Cc2ccsc2)CC1 (configuration not stated),Percent Effect,30 µM,56.49%
CC(Cn1cccn1)NC(=O)N1CCN(Cc2ccsc2)CC1 (configuration not stated),Percent Effect,"30.3 µM, […]",0.9675%
CN1C(=O)CC(C(=O)O)C12CCN(c1ccc3c(n1)CCCC3)CC2 (configuration not stated),Percent Effect,"30.3 µM, […]",21.03%
CCn1ncnc1C(C)NC(=O)C1CCN(C(C)C)CC1 (configuration not stated),Percent Effect,"30 µM, 30.03 µM",5.618%
CCn1ncnc1C(C)NC(=O)C1CCN(C(=O)COC)CC1 (configuration not stated),Percent Effect,"30 µM, 30.03 µM",54.19%
CCn1ncnc1C(C)NC(=O)C1CCN(C2CCCCC2)CC1 (configuration not stated),Percent Effect,"30.3 µM, […]",10.97%
CC(=O)NC(C)(C)C(=O)Nc1ncc(Cc2ccc(C)c(F)c2)s1,Percent Effect,"30 µM, 30.03 µM",11.96%
Cc1nn(C)cc1-c1ccnc(N(C)Cc2noc(C(C)C)n2)n1,Percent Effect,"30.3 µM, […]",19.89%
Cc1nn(C)c(C)c1-c1ccnc(N(C)Cc2nc(C(C)C)no2)n1,Percent Effect,"30.3 µM, […]",52.75%
Cc1nn(C)c(C)c1-c1ccnc(N(C)Cc2noc(C(C)C)n2)n1,Percent Effect,"30.3 µM, […]",46.51%
CCc1nc(CN(C)C2CCN(CCC(=O)N3CCCCC3)C2)no1 (configuration not stated),Percent Effect,"30.3 µM, […]",22.94%
Fc1cnc(N2CCn3cc(CNc4ccccn4)nc3C2)nc1.O=C(O)C(F)(F)F.O=C(O)C(F)(F)F,Percent Effect,"30 µM, 30.03 µM",-20.21%
O=C(O)C(F)(F)F.O=C(c1ccc[nH]1)N1CCn2cc(CN3CCCC3)nc2C1,Percent Effect,"30 µM, 30.03 µM",-3.456%
O=C(O)C(F)(F)F.O=C(c1ccc[nH]1)N1CCn2cc(Cn3cccn3)nc2C1,Percent Effect,"30.3 µM, […]",51.47%
O=C(Cc1ccc(F)cc1)N1CCn2cc(Cn3cccn3)nc2C1.O=C(O)C(F)(F)F,Percent Effect,"30 µM, 30.03 µM",-23.45%
CCC(=O)c1ccc(Br)cc1NN1c2cc(Br)ccc2C(=O)C1(C)OC (configuration not stated),Percent Effect,"30.3 µM, […]",24.9%
Cc1cc(C)c2ncc(C#N)c(NC3CCN(CC(N)=O)CC3)c2c1,Percent Effect,"30.3 µM, […]",5.1%
Cc1cnn(-c2ccc(S(=O)(=O)N(C)CC(C)(CO)CO)cc2F)c1,Percent Effect,"30.3 µM, […]",-120.1%
CC(=O)c1ccc(C(=O)N2CCCCC2c2nc[nH]n2)cc1 (configuration not stated),Percent Effect,"30.3 µM, […]",66.49%
COc1ccc(C(C)NCc2ccnn2C)cc1Cn1cccn1 (configuration not stated),Percent Effect,"30.3 µM, […]",30.62%
Cc1csc(CCNC(=O)N2CCC(NC(=O)OC(C)(C)C)CC2)n1,Percent Effect,"30.3 µM, […]",-5.066%
CCCN1CC[C@@H]2[C@@H](CO[C@H]2CNC(=O)c2nccn2C)C1.O=C(O)C(F)(F)F,Percent Effect,"30.3 µM, […]",42.84%
CCOC(=O)c1ccc(NC(=O)c2cc3c([nH]c2=O)CCCC3)cc1,Percent Effect,"30.3 µM, […]",34.55%
CC(NCc1ccc(OCC(N)=O)cc1)c1ccc(Cl)cc1.Cl (configuration not stated),Percent Effect,"30.3 µM, […]",32.34%
O=C(CCS(=O)(=O)c1ccccc1)NC1CCOC2(CCOCC2)C1 (configuration not stated),Percent Effect,"30.3 µM, […]",-6.021%
CC(=O)Nc1ccc(C(=O)N(C)Cc2ccc(F)cc2F)s1,Percent Effect,"30.3 µM, […]",41.29%
CCC(N)C(=O)N1CCC(OCc2ccc(Cl)c(Cl)c2)CC1.Cl (configuration not stated),Percent Effect,"30.3 µM, […]",81.5%
CO[C@H]1CN(C(=O)c2cccnc2)[C@@H]2CCCO[C@H]12.O=C(O)C(F)(F)F,Percent Effect,"30.3 µM, […]",4.595%
CCn1nccc1CN(C)C(=O)Cn1nc(C)c(C)c1C,Percent Effect,"30.3 µM, […]",6.99%
COCCCNC(=O)c1c(-n2cnnn2)sc2c1CCC2,Percent Effect,"30.3 µM, […]",9.721%
O=C(C(C1CC1)C1CC1)N1CCC(n2ccnn2)CC1,Percent Effect,"30.3 µM, […]",12.14%
OCc1cn(Cc2cccc(F)c2)nn1,Percent Effect,"30.3 µM, […]",6.732%
Cc1nc(C2CCN(C(=O)c3cc(C4CC4)[nH]n3)CC2)no1,Percent Effect,"30.3 µM, […]",23.74%
O=C(c1ccc(O)c(Cl)c1)N1C[C@@H](CN2CCCCCC2)[C@@H](CO)C1,Percent Effect,"30.3 µM, […]",-29.45%
Cc1ccc(OC2(C(=O)O)CCN(C(=O)c3cccc(F)c3)CC2)cn1,Percent Effect,"30.3 µM, […]",-5.312%
c1cncc(-c2noc(CNc3ncnc4c3CCNCC4)n2)c1,Percent Effect,"30.3 µM, […]",35.11%
COc1ccccc1C1(CNc2snc(Cl)c2C#N)CCCC1,Percent Effect,"30.3 µM, […]",7.398%
COC(=O)NCC(=O)N(C)CC1Cc2ccccc2CN1C (configuration not stated),Percent Effect,"30.3 µM, […]",52.66%
COc1ccc(C)cc1Nc1nc2c(C)nn(C)c2c(=O)n1C,Percent Effect,"30.3 µM, […]",54.75%
Cc1csc(NC(=O)c2cnc(C3CCCN3)cn2)n1.Cl (configuration not stated),Percent Effect,"30.3 µM, […]",7.514%
CCS(=O)(=O)CCNC1CCN(c2nc3ccc(Cl)cc3s2)CC1,Percent Effect,"30.3 µM, […]",66.16%
O=c1[nH]ncc(NCCOc2ccc3c(c2)OCO3)c1Cl,Percent Effect,"30.3 µM, […]",33.23%
O=c1[nH]ncc(NCCOc2cccc(Br)c2)c1Cl,Percent Effect,"30.3 µM, […]",33.92%
CN(C)c1cc(CNC(=O)c2ccc(F)cc2F)ccn1,Percent Effect,"30 µM, 30.03 µM",42.64%
CCc1nc(CN(C)CC(=O)NC(C)C)cs1,Percent Effect,"30.3 µM, […]",35.21%
CCCc1cc(C(=O)NC(C)c2ccccc2)n(C)n1 (configuration not stated),Percent Effect,"30.3 µM, […]",52.97%
CCCc1cc(C(=O)N[C@H](C)[C@@H](O)c2ccc(O)cc2)n(C)n1,Percent Effect,"30.3 µM, […]",13.63%
CCCc1cc(C(=O)N[C@@H](CO)[C@@H](O)c2ccccc2)n(C)n1,Percent Effect,"30.3 µM, […]",0.7938%
CN(Cc1ccco1)C(=O)NCc1ccnc(SC(C)(C)C)c1,Percent Effect,"30.3 µM, […]",10.46%
CCn1cc(CNCc2ccc(C(=O)OC)cc2)c(C)n1,Percent Effect,"30.3 µM, […]",-10.67%
CN(C)CC1(O)CCCN(C(=O)Cc2ccc(Cl)c(Cl)c2)C1 (configuration not stated),Percent Effect,"30.3 µM, […]",-2.799%
CC(C)Nc1nc(N2CCCC2)nc2c1CN(c1ncc(F)cn1)CC2,Percent Effect,"30.3 µM, […]",60.7%
CCC(C)N1CCc2nc(N3CCCC3)nc(NC(C)C)c2C1 (configuration not stated),Percent Effect,"30.3 µM, […]",35.6%
CC(C)Nc1nc(N2CCCC2)nc2c1CN(C)CC2,Percent Effect,"30.3 µM, […]",20.69%
Cc1nc(CN2CCc3nc(N4CCCC4)nc(NC(C)C)c3C2)cs1,Percent Effect,"30.3 µM, […]",51.28%
CC(C)Nc1nc(N2CCCC2)nc2c1CN(C(C)C)CC2,Percent Effect,"30 µM, 30.03 µM",-2.181%
Cc1nc(CN2CCc3nc(NC(C)C)nc(C)c3C2)cs1,Percent Effect,"30.3 µM, […]",4.033%
O=C(OCc1cccs1)c1cccc(C(=O)N2CCCC2)n1,Percent Effect,"30.3 µM, […]",3.746%
Cn1cc(-c2ncc3c(c2C(=O)O)CCN(Cc2ccco2)C3)cn1.O=C(O)C(F)(F)F,Percent Effect,"30.3 µM, […]",10.3%
Cc1ccc(C(=O)NCc2ccnc(N(C)C)c2)c(C)c1,Percent Effect,"30.3 µM, […]",24.48%
O=C(c1ccccn1)N1CCCC(c2ncncc2-c2ccncc2)C1 (configuration not stated),Percent Effect,"30.3 µM, […]",-13.38%
O=C(O)C(F)(F)F.O=C1NCC[C@]12CN(CC1CCOCC1)C[C@H]2c1ccccc1,Percent Effect,"30.3 µM, […]",7.927%
Nc1ncccc1C(=O)NCc1cccc(Br)c1,Percent Effect,"30.3 µM, […]",45.5%
Cc1cccc(CNC(=O)c2cccnc2N)c1,Percent Effect,"30.3 µM, […]",26.02%
COc1cccc(CNC(=O)c2cccnc2N)c1,Percent Effect,"30.3 µM, […]",50.32%
COc1ccc(C(=O)NS(=O)(=O)c2cc(Cl)sc2Cl)cc1OC(F)F,Percent Effect,"30.3 µM, […]",16.5%
CCn1cc(NC(=O)NCC(c2ccsc2)N(C)C)cn1 (configuration not stated),Percent Effect,30 µM,19.68%
COc1ccc(CC(=O)N2CCCC(n3cccn3)C2)cc1F (configuration not stated),Percent Effect,30 µM,5.405%
CNC(=O)c1sccc1S(=O)(=O)Nc1ccc(C)cc1,Percent Effect,"30.3 µM, […]",8.63%
CN1CCOC(CN(C(=O)Cc2ccccc2F)c2nccs2)C1 (configuration not stated),Percent Effect,"30 µM, 30.03 µM",-6.347%
c1ccc(Cc2nc(CN3CCCC3Cn3cncn3)cs2)cc1 (configuration not stated),Percent Effect,30 µM,-0.1933%
Cc1ccc2nc(C3CCCN3Cc3csc(C)n3)[nH]c2c1 (configuration not stated),Percent Effect,"30.3 µM, […]",32.46%
Cc1ccc2nc(C3CCCN3Cc3cccc(CCN)c3)[nH]c2c1 (configuration not stated),Percent Effect,"30.3 µM, […]",54.52%
Cc1ccc2nc(C3CCCN3Cc3scnc3C)[nH]c2c1 (configuration not stated),Percent Effect,"30.3 µM, […]",25.37%
O=C1NCCN(Cc2ccoc2)C1CC(=O)N1CCc2sccc2C1 (configuration not stated),Percent Effect,"30.3 µM, […]",23.18%
CN(CC(=O)NC1(C)CCS(=O)(=O)C1)Cc1ccc(Br)cc1 (configuration not stated),Percent Effect,30 µM,-0.9039%
O=C(O)C(F)(F)F.c1cnc(N2CCC3(COCc4cnc(-c5cccnc5)nc43)C2)nc1 (configuration not stated),Percent Effect,"30 µM, 30.03 µM",17.52%
CN(C)C(=O)CN1CCC2(COCc3cnc(-c4cccnc4)nc32)C1.O=C(O)C(F)(F)F.O=C(O)C(F)(F)F (configuration not stated),Percent Effect,"30.3 µM, […]",71.1%
CN(C)C(=O)CN1CCC2(COCc3cnc(-c4ccccc4)nc32)C1 (configuration not stated),Percent Effect,"30.3 µM, […]",31.1%
CN(C)C1CCN(C(=O)c2cccc(S(=O)(=O)NCC3(C)COC3)c2)C1 (configuration not stated),Percent Effect,"30.3 µM, […]",28.53%
Cn1nccc1CN1CCCC(COc2ccccc2F)C1 (configuration not stated),Percent Effect,"30.3 µM, […]",53.5%
CC(C)n1c(C2CCCN(Cc3ccnn3C)C2)nc2ccccc21 (configuration not stated),Percent Effect,"30 µM, 30.03 µM",7.956%
CCn1cc(CN2CCCC(COc3ccccc3F)C2)cn1 (configuration not stated),Percent Effect,"30.3 µM, […]",32.99%
COc1ccc(CN2Cc3[nH]nc(C(=O)N(C)C)c3C2)cc1,Percent Effect,"30.3 µM, […]",5.856%
COc1ccc(CCN(C)CCS(=O)(=O)c2ccc(Cl)cc2)cc1OC,Percent Effect,"30.3 µM, […]",7.861%
COc1ccc(CCCN(C)C(=O)c2cc(Cl)c[nH]2)cc1OC,Percent Effect,"30.3 µM, […]",32.32%
CCN(Cc1nccs1)Cc1cc(Cl)ccc1OC,Percent Effect,"30.3 µM, […]",-1.846%
COc1ccc(CN(C)CCS(=O)(=O)c2ccc(Cl)cc2)cc1OC,Percent Effect,"30.3 µM, […]",56.02%
COCCN(C)Cc1ccc(OC)c(OC(F)F)c1,Percent Effect,"30 µM, 30.03 µM",7.354%
CCN(CCS(=O)(=O)c1ccc(Cl)cc1)Cc1ccc(OC)c(OC)c1,Percent Effect,"30.3 µM, […]",54.72%
